Experimental findings from PubChem BioAssay (NCATS) are described below.

Assay [1] deals with Cytochrome P450 3A7 (Homo sapiens) (UniProt P24462). In words: Cytochrome P450 family 3 subfamily A member 7 (CYP3A7) small molecule antagonists: luciferase biochemical qHTS assay (AID 1963596). Note: % is set by controls: 0 for no effect and ±100 for the full control effect; nearly all actives have a fitted effect of over 40% in size. The method in brief: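 Recombinant CYP3A7 P450-Glo luminescent assay: enzyme-proluciferin substrate mix preincubated with compound 10 min at room temperature, reaction started with NADPH regeneration system for 1 h. Luciferin detected by luminescence; ketoconazole as positive control.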

Assay [2] is described as follows: Cellular viability qHTS for adrenocortical cancer (ACC) cell line SW-13 (AID 1963989).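 Note: cells grown in serum-free medium with ITS supplement; % is set by controls: 0 for no effect and ±100 for the full control effect; nearly all actives have a fitted effect of over 65% in size.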 The note with it: SW-13 ACC cells viability, CellTiter-Glo, 48 h; activity (max response): stronger effect = lower value. Summed up: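 Luminescent ATP read-out (CellTiter-Glo, 20 min at room temperature) measured metabolically competent SW-13 cells after 48 h compound treatment. Final concentrations spanned up to 46 uM; bortezomib served as positive control.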
For orientation: Quantitative high-throughput screening tests each substance at several concentrations.

A short description of assay [3]: Cellular viability qHTS for adrenocortical cancer (ACC) cell line NCI-H295R (AID 1963990). Note: nearly all actives have a fitted effect of over 60% in size. Note: potency is the fitted concentration of half-maximal effect. The method in brief: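 IC50 and maximal efficacy derive from four-parameter logistic modelling of titration curves, with reads scaled between DMSO-only wells (0%) and doxorubicin hydrochloride (100% inhibition). Compounds spanned up to 46 uM over 48 h.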

Where “and” joins values, the source holds several entries; their conditions need not be identical. Equal entries are not always repeated. Results filed as inconclusive are left out. Values without a mark were called inactive. Calls of active or inactive are those of the source. Calls come from the whole dose curve; as a rule, active = well fitted curve in the direction sought with a large enough effect; inconclusive = small, poorly fitted or top-dose-only effect, or another doubt; inactive = no such curve, though single readings can be large; an effect the other way counts as inactive or inconclusive. Where a SMILES comes first, the peptide text is derived from it. Bridges are numbered along the chain shown (N, C = ends). [ ]: non-standard residue; d: D form. hArg = N=C(N)NCCCC[C@H](N)C(=O)O; Mpa = O=C(O)CCS

Chain of Cytochrome P450 3A7 (Homo sapiens) (P24462 whole entry, looked up): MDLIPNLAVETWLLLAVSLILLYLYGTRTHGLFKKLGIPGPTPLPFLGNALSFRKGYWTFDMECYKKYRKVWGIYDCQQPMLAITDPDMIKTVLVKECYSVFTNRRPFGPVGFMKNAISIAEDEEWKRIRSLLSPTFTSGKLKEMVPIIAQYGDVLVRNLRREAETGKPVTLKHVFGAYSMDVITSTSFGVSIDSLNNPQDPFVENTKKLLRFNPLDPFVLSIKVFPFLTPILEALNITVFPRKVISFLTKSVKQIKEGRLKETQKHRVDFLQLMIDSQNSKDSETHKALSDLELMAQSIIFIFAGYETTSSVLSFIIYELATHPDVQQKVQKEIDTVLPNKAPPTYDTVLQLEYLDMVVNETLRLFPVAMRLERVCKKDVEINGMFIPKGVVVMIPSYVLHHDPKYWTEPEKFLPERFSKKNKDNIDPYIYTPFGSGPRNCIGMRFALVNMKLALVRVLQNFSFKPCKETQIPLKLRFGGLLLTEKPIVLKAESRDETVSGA

Turning to `CCOC(CN1CCN(CC(C)C(=O)c2ccccc2)CC1)c1ccccc1` (centres undefined), the Potency result in assay [1] and in assay [3] was “inactive” in each case. Moreover, the activity (max response) in assay [2] is -8.86%.
As for `Cn1cc(S(C)=O)c(=O)c2ccc(F)cc21` (centres undefined), the Potency entry in assay [1] and in assay [3] was “inactive” in each case. Also, the activity (max response) in assay [2] was 8.71%.
For `COP(=O)(OC)OC(c1ccc(Cl)cc1)P(=O)(OC)OC` (centres undefined), the Potency result in assay [1] and in assay [3] was “inactive” each time. Besides, the activity (max response) in assay [2] was -0.893%.
With `O=c1[nH]c(=O)n([C@H]2O[C@H](CO)[C@@H](O)[C@@H]2O)cc1/C=C\Br`, the Potency result in assay [1] and in assay [3] was “inactive” each time. Moreover, the activity (max response) in assay [2] is -3.87%.
Take `CCO/C([O-])=N/c1c[n+](N2CCOCC2)no1`: the Potency result in assay [1] and in assay [3] was “inactive” throughout. In assay [2], the activity (max response) was -2.98%.
On to `CCCCN(CCN(CCCC)C(=O)N1CCOCC1)C(=O)N1CCOCC1`, for which the Potency entry in assay [1] and in assay [3] was “inactive” throughout. For the same compound, the activity (max response) in assay [2] was 13.7%.
In the case of `CC(C)(Oc1ccc(Cl)cc1)C(=O)O`, the Potency result in assay [1] and in assay [3] was “inactive” each time. In assay [2], the activity (max response) was -3.02%.
In the case of `Brc1ccccc1-c1ccccc1`, the Potency entry in assay [1] and in assay [3] was “inactive” each time. Further, the activity (max response) in assay [2] is 7.98%.
Take `NC(=O)N[C@@H](CCC(=O)O)C(=O)O`: the Potency result in assay [1] and in assay [3] was “inactive” each time. For the same compound, the activity (max response) in assay [2] was 9.08%.
Turning to `C[C@@H]1CCN(C(=O)N2CCCC2)C[C@@H]1N(C)c1ncnc2[nH]ccc12`, the Potency entry in assay [1] and in assay [3] was “inactive” in each case. In addition, in assay [2], the activity (max response) is 11.2%.
`NC(=O)[C@@H]1CSSCCC(=O)N[C@@H](CCCCN=C(N)N)C(=O)NCC(=O)N[C@@H](CC(=O)O)C(=O)N[C@@H](Cc2c[nH]c3ccccc23)C(=O)N2CCC[C@H]2C(=O)N1` ([Mpa][hArg]GDWPC-NH2; disulfide 1-7): the Potency entry in assay [1] and in assay [3] was “inactive” each time. The activity (max response) in assay [2] was 17.5%.
On to `O=C(O)[C@@H]1CSCN1`, for which the Potency entry in assay [1] and in assay [3] was “inactive” in each case. Moreover, the activity (max response) in assay [2] is -7.21%.
As for `Cc1cccc(C(=O)O)c1O`, the Potency entry in assay [1] and in assay [3] was “inactive” each time. For the same compound, the activity (max response) in assay [2] was 14.1%.
For the compound `NCCO`, the Potency result in assay [1] and in assay [3] was “inactive” each time. The activity (max response) in assay [2] was 7.88%.
On to `NC(=O)CC[C@@H]1NC(=O)[C@H](Cc2ccccc2)NC(=O)[C@H](Cc2ccc(O)cc2)NC(=O)CCSSC[C@@H](C(=O)N2CCC[C@H]2C(=O)N[C@@H](CCCN=C(N)N)C(=O)NCC(N)=O)NC(=O)[C@H](CC(N)=O)NC1=O`, for which the Potency result in assay [1] and in assay [3] was “inactive” each time. Also, in assay [2], the activity (max response) was -1.25%.
With `O=C(NN1CCCC1)NS(=O)(=O)c1ccc(Cl)cc1`, the Potency result in assay [1] and in assay [3] was “inactive” in each case.
As to `Oc1c(I)cc(I)c2cccnc12`, the Potency entry in assay [1] is “inactive”. In addition, the Potency in assay [3] was 3.66 µM (active).
For `NS(=O)(=O)c1ccc(N2CCCCS2(=O)=O)cc1`, the Potency entry in assay [1] and in assay [3] was “inactive” throughout. Besides, in assay [2], the activity (max response) was 16.4%.
Take `CC(=O)c1cc2ccccc2s1`: the Potency entry in assay [1] and in assay [3] was “inactive” throughout. In addition, the activity (max response) in assay [2] is 15.3%.
`O=C(NCC(=O)N1CC[C@H](NC2CCC(O)(c3ccc(-c4ncccn4)cn3)CC2)C1)c1cccc(C(F)(F)F)c1` (some centres undefined): the Potency result in assay [1] and in assay [3] was “inactive” throughout.
For the compound `O=C(Oc1ccccc1)c1cccc(C(=O)Oc2ccccc2)c1`, the Potency entry in assay [1] and in assay [3] was “inactive” each time. In addition, the activity (max response) in assay [2] is -1.98%.
In the case of `C[C@H](CN1CCCC1)C(=O)c1ccc(C(F)(F)F)cc1`, the Potency result in assay [1] and in assay [3] was “inactive” in each case. Besides, the activity (max response) in assay [2] is -1.72%.
As to `O=C(O)Cc1csc(-c2ccc(Cl)cc2)n1`, the Potency entry in assay [1] and in assay [3] was “inactive” in each case. In addition, the activity (max response) in assay [2] is -3.04%.
Turning to `COc1c(N2C[C@@H]3CCCN[C@@H]3C2)c(F)cc2c(=O)c(C(=O)O)cn(C3CC3)c12`, the Potency result in assay [1] and in assay [3] was “inactive” throughout. Besides, the activity (max response) in assay [2] was -4.75%.
As for `CCN1CC(CCN2CCOCC2)C(c2ccccc2)(c2ccccc2)C1=O` (centres undefined), the Potency entry in assay [1] and in assay [3] was “inactive” in each case. Besides, the activity (max response) in assay [2] was 1.41%.
Take `COc1cc2nc(Cl)nc(N)c2cc1OC`: the Potency entry in assay [1] and in assay [3] was “inactive” each time. In assay [2], the activity (max response) was 1.23%.
On to `CN/C(=C\[N+](=O)[O-])NCCSCc1csc(CN(C)C)n1`, for which the Potency result in assay [1] and in assay [3] was “inactive” each time. Moreover, in assay [2], the activity (max response) was 7.35%.
On to `CC(=O)N[C@H]1[C@H]([C@H](O)[C@H](O)CO)OC(C(=O)O)=C[C@@H]1N=C(N)N`, for which the Potency result in assay [1] and in assay [3] was “inactive” in each case. In addition, the activity (max response) in assay [2] was -7.79%.
`Nc1nc(N)c2nc(-c3ccccc3)c(N)nc2n1`: the Potency entry in assay [1] is “inactive”. Moreover, the Potency in assay [3] is 4.61 µM (active).
Take `N#Cc1cccc(-c2c[nH]c3ncnc(N4CCOCC4)c23)c1`: the Potency entry in assay [1] and in assay [3] was “inactive” in each case. Further, in assay [2], the activity (max response) is 9.94%.
As to `Cc1nc([N+](=O)[O-])cn1-c1ccc([N+](=O)[O-])cc1`, the Potency result in assay [1] and in assay [3] was “inactive” throughout. Also, in assay [2], the activity (max response) was -2.45%.
Consider `CNc1nc(C)nc(N[C@H]2CCC[C@@H](C(=O)NCc3ccc(C#N)cc3C(F)(F)F)C2)n1`, for which the Potency entry in assay [1] and in assay [3] was “inactive” in each case.
`NC(=O)c1ncn([C@@H]2O[C@H](CO)[C@@H](O)[C@H]2O)n1`: the Potency entry in assay [1] and in assay [3] was “inactive” each time. Also, the activity (max response) in assay [2] is -0.314% and -2.41%.
